Test results published in ChEMBL document CHEMBL3988442, “University of Dundee, Small-Polar-MMV Screening Library” (2021).
For some of these results: Entries with a potency or affinity are not part of this list.

How the values were obtained:
Set-up in all cases: scale not given: direction of the effect not stated beside the values
[1] = target: Protein translocase subunit SecA (Escherichia coli (strain K12)) (UniProt P10408); experiment: Assay to Identify E. coli SecA ATPase Inhibitors; assay type: functional; conditions: 30 µM
[2] = target: T1, Ubiquitin-activating enzyme e1, putative (Leishmania donovani (strain BPK282A1)) (UniProt E9BSI1); experiment: Leishmania donovani Ubiquitin Activating Enzyme (LdE1); assay type: functional; conditions: 30 µM
T1 sequence (whole entry): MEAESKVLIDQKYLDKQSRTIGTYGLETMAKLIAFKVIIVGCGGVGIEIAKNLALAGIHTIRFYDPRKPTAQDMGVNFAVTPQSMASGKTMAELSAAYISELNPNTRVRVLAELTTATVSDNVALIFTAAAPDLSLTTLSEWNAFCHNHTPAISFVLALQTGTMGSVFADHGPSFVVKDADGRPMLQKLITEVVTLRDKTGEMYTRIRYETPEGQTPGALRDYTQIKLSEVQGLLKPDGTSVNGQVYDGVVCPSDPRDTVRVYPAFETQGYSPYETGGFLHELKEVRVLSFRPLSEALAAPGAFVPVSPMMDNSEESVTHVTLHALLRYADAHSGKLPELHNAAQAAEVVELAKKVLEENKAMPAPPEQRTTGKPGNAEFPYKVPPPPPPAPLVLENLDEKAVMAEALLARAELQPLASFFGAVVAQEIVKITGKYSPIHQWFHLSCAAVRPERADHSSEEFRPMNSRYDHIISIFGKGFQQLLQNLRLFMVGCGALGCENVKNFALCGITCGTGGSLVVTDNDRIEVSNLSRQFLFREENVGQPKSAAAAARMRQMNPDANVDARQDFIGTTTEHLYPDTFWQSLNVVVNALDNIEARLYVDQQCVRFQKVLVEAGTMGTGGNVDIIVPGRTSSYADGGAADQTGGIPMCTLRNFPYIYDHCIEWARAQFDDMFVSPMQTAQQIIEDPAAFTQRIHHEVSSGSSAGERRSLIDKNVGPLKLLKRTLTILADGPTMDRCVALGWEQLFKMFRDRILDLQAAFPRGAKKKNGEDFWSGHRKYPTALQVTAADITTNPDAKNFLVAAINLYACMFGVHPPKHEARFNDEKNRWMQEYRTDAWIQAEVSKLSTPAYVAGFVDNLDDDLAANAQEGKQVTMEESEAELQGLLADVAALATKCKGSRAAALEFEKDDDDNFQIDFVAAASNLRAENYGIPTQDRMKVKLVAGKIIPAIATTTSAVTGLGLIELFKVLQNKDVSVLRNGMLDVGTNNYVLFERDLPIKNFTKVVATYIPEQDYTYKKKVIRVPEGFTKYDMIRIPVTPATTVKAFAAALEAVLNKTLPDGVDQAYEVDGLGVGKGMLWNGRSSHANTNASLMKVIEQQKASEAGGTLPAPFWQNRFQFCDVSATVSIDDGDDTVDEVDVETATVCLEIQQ

[3] = target: AMP-activated protein kinase, AMPK (Homo sapiens) (UniProt P54646+O43741+P54619+Q9UGJ0+Q9Y478+Q13131+Q9UGI9); experiment: AMP-dependent Kinase enzyme assay. An in vitro enzyme assay that detects ADP turnover that is directly proportional to AMPK activity. This uses naive AMPK that is activated during the assay with MK-8722; assay type: functional; conditions: 30 µM
[4] = target: Sialic acid-binding Ig-like lectin 9 (Homo sapiens) (UniProt Q9Y336); experiment: Hs-Siglec9 ALPHAscreen SOP 20170721; conditions: 10 µM
Trypanosoma cruzi = experiment: Trypanosoma cruzi phosphomannomutase and mannose-1-phosphate guanylyltransferase assay; assay type: functional; conditions: 10 µM
[5] = target: T2, Arginase-2, mitochondrial (Homo sapiens) (UniProt P78540); experiment: in vitro enzyme assay to detect the production of urea directly proportional to the activity of Arginase II; assay type: functional; conditions: 33.3 µM; also: in the data most compounds retested in dose-response had high values
T2 sequence (whole entry): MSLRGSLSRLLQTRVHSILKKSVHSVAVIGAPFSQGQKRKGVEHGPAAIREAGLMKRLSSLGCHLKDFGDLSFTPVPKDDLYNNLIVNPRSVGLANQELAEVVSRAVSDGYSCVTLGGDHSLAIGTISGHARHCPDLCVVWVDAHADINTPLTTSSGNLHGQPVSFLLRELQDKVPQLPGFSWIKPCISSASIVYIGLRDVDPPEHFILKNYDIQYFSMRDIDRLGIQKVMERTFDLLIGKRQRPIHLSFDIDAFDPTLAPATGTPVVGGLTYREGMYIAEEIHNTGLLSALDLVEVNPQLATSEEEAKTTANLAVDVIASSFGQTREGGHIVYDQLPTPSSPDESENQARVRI

[6] = target: T3, Proteasome subunit beta (Trypanosoma cruzi) (UniProt O96673); experiment: Trypanosoma cruzi proteasome chymotrypsin-like activity (TcProtChymo) assay.; also: in the data most compounds retested in dose-response had high values; assay type: functional; conditions: 9.37 µM
T3 sequence (whole entry): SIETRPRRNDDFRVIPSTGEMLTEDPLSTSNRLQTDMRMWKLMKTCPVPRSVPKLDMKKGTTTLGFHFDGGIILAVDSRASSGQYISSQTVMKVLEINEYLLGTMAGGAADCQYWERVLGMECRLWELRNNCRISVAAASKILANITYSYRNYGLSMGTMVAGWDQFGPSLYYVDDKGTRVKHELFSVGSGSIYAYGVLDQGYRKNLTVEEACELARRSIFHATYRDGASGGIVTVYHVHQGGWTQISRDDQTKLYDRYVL

Homo sapiens = species: Homo sapiens; experiment: To identify inhibition of the IFN signalling (Jak-Stat) pathway via expression of an eGFP reporter gene under the control of an IFN-stimulated response element (ISRE) containing MxA promoter.; assay type: functional; conditions: 30 µM
[7] = target: T4, Tyrosyl-tRNA synthetase, putative (Trypanosoma cruzi (strain CL Brener)) (UniProt Q4DSP6); experiment: Trypanosoma cruzi tyrosyl tRNA synthetase (TcYRS) _High Tyrosine SOP; assay type: functional; conditions: 30 µM; also: in the data most compounds retested in dose-response had high values
T4 sequence (whole entry): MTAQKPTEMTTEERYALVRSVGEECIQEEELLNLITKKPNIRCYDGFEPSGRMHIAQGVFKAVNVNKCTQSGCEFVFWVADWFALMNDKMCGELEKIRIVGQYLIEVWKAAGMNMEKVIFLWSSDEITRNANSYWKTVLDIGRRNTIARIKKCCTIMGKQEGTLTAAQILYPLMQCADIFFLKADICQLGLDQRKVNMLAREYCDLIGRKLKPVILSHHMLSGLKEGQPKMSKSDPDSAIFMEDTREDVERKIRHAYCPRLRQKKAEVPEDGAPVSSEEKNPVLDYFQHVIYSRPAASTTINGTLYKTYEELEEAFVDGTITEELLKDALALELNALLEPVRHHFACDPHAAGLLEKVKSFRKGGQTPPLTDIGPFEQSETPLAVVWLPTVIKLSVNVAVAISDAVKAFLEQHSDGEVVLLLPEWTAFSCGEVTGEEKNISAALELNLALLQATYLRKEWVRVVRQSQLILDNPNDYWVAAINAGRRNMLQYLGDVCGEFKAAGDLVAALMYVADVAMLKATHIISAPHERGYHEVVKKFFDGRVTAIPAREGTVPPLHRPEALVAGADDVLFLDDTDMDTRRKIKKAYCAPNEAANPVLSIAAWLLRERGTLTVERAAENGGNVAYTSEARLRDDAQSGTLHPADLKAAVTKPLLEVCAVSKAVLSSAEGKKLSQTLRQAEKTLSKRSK

[8] = target: T4, Tyrosyl-tRNA synthetase, putative (Trypanosoma cruzi (strain CL Brener)); experiment: Trypanosoma cruzi tyrosyl tRNA synthetase (TcYRS) SOP; assay type: functional; conditions: 30 µM
[9] = target: Chromo domain-containing protein 1 (Saccharomyces cerevisiae (strain ATCC 204508 / S288c) (Baker's yeast)) (UniProt P32657); experiment: ScCHD-1 Enzyme Inhibition Assay; assay type: functional; conditions: 30 µM; also: in the data most compounds retested in dose-response had high values
Chromo domain-containing protein 1 (Saccharomyces cerevisiae (strain ATCC 204508 / S288c) (Baker's yeast)), sequence (P32657 whole entry, the tested form may be a part): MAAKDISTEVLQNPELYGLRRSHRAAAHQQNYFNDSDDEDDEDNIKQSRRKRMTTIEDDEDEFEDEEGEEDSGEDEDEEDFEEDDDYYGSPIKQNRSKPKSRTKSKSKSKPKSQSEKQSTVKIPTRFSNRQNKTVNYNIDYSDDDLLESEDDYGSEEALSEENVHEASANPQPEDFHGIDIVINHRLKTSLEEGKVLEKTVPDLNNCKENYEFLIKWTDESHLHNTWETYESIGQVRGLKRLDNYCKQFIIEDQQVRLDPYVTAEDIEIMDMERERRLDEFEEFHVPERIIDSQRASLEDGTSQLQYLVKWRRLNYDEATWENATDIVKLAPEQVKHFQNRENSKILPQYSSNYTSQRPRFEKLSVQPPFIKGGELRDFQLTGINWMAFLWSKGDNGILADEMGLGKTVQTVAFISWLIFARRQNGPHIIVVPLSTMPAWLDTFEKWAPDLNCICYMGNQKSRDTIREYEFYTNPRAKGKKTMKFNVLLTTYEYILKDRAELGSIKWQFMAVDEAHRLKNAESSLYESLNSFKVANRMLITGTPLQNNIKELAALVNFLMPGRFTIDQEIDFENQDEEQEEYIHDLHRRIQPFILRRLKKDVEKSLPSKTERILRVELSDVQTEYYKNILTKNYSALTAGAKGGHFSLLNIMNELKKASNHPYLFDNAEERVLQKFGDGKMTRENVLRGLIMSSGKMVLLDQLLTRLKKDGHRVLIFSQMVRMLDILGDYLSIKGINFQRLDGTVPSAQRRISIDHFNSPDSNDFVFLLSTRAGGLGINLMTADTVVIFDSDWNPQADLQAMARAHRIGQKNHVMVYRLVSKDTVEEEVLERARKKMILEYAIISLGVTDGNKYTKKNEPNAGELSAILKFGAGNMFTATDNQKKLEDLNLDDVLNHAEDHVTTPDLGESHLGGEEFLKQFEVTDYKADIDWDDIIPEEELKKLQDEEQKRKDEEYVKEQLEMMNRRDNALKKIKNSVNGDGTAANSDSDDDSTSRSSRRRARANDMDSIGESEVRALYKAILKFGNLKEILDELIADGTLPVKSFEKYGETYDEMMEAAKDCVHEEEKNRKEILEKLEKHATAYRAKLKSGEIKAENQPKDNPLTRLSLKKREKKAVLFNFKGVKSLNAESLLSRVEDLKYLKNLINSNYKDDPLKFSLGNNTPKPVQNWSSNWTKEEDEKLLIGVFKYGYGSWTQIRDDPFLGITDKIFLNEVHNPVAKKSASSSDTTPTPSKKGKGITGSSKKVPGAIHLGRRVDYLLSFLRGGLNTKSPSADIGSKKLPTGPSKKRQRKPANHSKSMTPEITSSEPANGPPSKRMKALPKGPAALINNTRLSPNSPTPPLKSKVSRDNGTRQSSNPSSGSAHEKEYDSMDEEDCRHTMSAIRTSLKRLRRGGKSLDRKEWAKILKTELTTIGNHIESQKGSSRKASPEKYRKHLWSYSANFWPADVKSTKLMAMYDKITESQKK

Sialic acid-binding Ig-like lectin 9 (Homo sapiens), sequence (Q9Y336 whole entry): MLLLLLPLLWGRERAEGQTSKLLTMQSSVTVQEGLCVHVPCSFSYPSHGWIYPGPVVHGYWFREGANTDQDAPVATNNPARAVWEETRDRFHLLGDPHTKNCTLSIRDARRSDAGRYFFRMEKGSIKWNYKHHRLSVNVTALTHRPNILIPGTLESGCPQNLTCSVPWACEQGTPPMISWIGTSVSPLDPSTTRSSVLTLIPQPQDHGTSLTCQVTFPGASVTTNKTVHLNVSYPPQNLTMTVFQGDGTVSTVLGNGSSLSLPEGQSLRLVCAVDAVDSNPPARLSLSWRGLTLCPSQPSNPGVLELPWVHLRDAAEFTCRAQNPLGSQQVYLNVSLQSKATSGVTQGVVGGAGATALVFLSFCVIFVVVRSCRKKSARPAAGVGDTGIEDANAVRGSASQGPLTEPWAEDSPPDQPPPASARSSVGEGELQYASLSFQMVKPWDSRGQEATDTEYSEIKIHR
Protein translocase subunit SecA (Escherichia coli (strain K12)), sequence (P10408 whole entry): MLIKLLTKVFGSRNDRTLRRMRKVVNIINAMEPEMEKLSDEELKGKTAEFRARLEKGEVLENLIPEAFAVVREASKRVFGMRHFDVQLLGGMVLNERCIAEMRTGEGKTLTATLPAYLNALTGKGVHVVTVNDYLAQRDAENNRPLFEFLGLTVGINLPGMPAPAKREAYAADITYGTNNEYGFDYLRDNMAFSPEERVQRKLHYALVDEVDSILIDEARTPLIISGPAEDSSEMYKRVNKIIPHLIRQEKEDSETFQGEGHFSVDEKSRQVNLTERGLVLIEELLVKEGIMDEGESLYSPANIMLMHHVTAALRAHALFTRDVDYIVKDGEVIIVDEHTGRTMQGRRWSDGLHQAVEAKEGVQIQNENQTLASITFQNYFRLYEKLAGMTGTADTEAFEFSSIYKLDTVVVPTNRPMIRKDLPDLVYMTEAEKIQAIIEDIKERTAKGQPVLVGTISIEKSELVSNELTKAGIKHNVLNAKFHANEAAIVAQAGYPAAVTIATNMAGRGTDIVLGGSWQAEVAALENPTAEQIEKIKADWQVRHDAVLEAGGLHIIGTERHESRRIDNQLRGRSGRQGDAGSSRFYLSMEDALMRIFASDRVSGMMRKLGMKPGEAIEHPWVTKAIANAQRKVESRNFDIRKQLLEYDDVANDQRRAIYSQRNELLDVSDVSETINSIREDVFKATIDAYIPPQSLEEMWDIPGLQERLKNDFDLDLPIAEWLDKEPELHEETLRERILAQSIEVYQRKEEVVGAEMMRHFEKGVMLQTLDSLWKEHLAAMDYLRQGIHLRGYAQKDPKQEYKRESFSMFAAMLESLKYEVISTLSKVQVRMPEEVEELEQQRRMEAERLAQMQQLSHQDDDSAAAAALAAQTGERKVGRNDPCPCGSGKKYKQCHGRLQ

SMILES | Percent Effect [1] | Percent Effect [2] | Percent Effect [3] | Percent Effect [4] | Percent Effect (Trypanosoma cruzi) | Percent Effect [5] | Percent Effect [6] | Percent Effect (Homo sapiens) | Percent Effect [7] | Percent Effect [8] | Percent Effect [9]
Cc1n[nH]c(C2CN(C(=O)c3cc(Cl)c[nH]3)CCO2)n1 (stereo not given) | -1.17% | 2.63% | 11.8% | -0.307% | -0.876% | -3.55% | 5.27% | -2.14% | 4.25% | 5.2% | 0.543%
CC(C)C(=O)N1CCN(C(=O)CCc2nnc(-c3ccccc3)o2)CC1 | -1.03% | 5.06% | -0.0997% | 0.624% | -4.06% | 4.94% | 0.901% | 16.1% | 3.45% | 8.86% | -7.27%
COCCn1c2c(ccc1=O)CC(NS(C)(=O)=O)CC2 (stereo not given) | -3.49% | 13.3% | -2.12% | -9.48% | -7.68% | -1.63% | -1.15% | 10.7% | 0% | 3.85% | -4.29%
CN(Cc1cn2c(n1)CN(C(=O)CC1CC1)CC2)Cc1ccco1 | -3.7% | 2.67% | 8.42% | 1.6% | -0.197% | 8.16% | -3.44% | 20.3% | 5.32% | 14.1% | -0.584%
Cc1nnc(N2CCC(CN(C)C(C)C)CC2)c(C#N)c1C | -4.73% | 2.6% | -19% | -13.1% | 9.89% | -4% | 3.64% | 4.7% | 3.81% | 11.8% | -23.4%
COCC(=O)N1CCC(c2nc3ccc(N4CCCC4)cn3n2)CC1 | -3.58% | 5.48% | -210% | 5.8% | -4.96% | 1.2% | 10% | -9.84% | 7.29% | 11.1% | -3.02%
O=C(c1cnc(-c2cccs2)s1)N1CCCN2CCCC2C1 (stereo not given) | -2% | 5.41% | -8.71% | -6.92% | -2.36% | -16% | 12.6% | -1.67% | 4.43% | 23.5% | -7.67%
Cc1nn(C)c(C)c1C1CCCN1Cc1nc(-c2ccco2)oc1C (stereo not given) | -4.35% | 18.9% | -4.34% | -6.83% | -1.76% | 3.14% | 11.3% | 18.9% | 8.91% | 13.4% | -8.93%
CCN1CCN(C2CCN(Cc3cc(C)on3)CC2)C1=O | -6.77% | 5.06% | 1.9% | -3.3% | 8.21% | -3.04% | 7.94% | 1.37% | 3.45% | 8.86% | -13.6%
CCc1nc(CN2CCCN(C(=O)c3cnc[nH]3)CC2)cs1 | -0.253% | -2.7% | 2.03% | 4.57% | 2.14% | -1.66% | 12.9% | 2.83% | 3.96% | 1.22% | 4.62%
CNC(=O)[C@H]1C[C@H]2OCC[C@H]2N(Cc2cccc3ccccc23)C1 | -2.27% | 10.4% | 2.57% | 2.56% | -0.296% | -3.23% | 8.01% | -0.999% | 3.17% | 8.97% | -9.11%
O=C(c1cccs1)N1CCC(n2nc(-c3ccco3)ccc2=O)CC1 | -6.35% | 12.2% | 7.9% | 14% | -1.19% | -5.8% | 12.9% | 0.605% | 9.68% | 16.9% | -26.4%
Cn1cnc2c1CCN(Cc1nc(COc3ccc(F)cc3)no1)C2 | -9.01% | 7.89% | 3.1% | 1.46% | -5.7% | 1.44% | 7.19% | 10.3% | 0.493% | -6.17% | -0.821%
COc1ccc(F)c(CN2CCC3(CCC(=O)N(CC(N)=O)C3)CC2)c1 | -4.11% | 5.33% | -12.6% | -1.01% | -3.02% | -3.12% | 12.4% | 36.4% | 6.01% | 8.64% | -5.79%
O=S(=O)(Cc1ccccc1F)NCCCN1CCCCC1 | -5.56% | 2.67% | -0.488% | 18.2% | 1.66% | -1.04% | 3.49% | -24.3% | 1.64% | 1.24% | -4.29%
Cc1nc(CN2CCc3cncnc3C2)oc1C | -0.217% | 2.74% | -102% | 7.08% | 5.09% | 16.8% | 3.55% | 2.92% | 2.15% | 12.5% | -7.36%
CC(C(=O)NCc1cccc(N2CC=CC2)c1)n1cccn1 (stereo not given) | -6.41% | 0% | 3.53% | 1.65% | -1.5% | -1.15% | -1.5% | 22.9% | 0.49% | -2.44% | -1.88%
CCN(CC)CCNC(=O)c1cc(C(C)C)nc(N2CCCC2)n1 | -0.4% | 20% | 1.03% | -8.5% | 2.55% | -24.1% | 12.8% | 20.4% | 0% | 12.8% | 80.8%
COCC(=O)N1CC[C@H]2C[C@@H](c3nnc(C4CC4)o3)O[C@@H]2C1 | -5.18% | 18.7% | -7.93% | 0.755% | 1.74% | -57.2% | 19.5% | -2.44% | 4.17% | 17.5% | -6.39%
O=C(c1cccnc1)N1CCCC(c2cc(C(F)F)n3ncnc3n2)C1 (stereo not given) | -4.9% | 9.46% | 12.9% | 2% | -5.53% | 0.232% | 7.64% | 8.61% | 0% | 6.49% | 9.01%
